A selection: hits, their analogues and other compounds. The true share with any hit is near 5.1%.
Tau fibril FP: qHTS for Inhibitors of Tau Fibril Formation, Fluorescence Polarization; Microtubule-associated protein tau (Homo sapiens), P10636; AID 1468, 2008; hit rate 0.39% among 280,000; Potency, µM (series often up to 57.7 µM), actives largely listed as inhibitors; K18 P301L tau heparin fibrillization, Alexa594 FP, 6 h; also: nearly all actives have a fitted effect of over 55% in size
Target sequence (P10636 561-689 P618L limits assumed): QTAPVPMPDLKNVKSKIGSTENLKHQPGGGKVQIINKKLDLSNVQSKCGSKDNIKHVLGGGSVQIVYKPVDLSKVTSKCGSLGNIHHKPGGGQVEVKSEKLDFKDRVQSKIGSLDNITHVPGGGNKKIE
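Heparin (20 uM) drove fibril formation of recombinant tau K18 P301L, 15 uM unlabeled with 0.24 uM Alexa 594 label, for 6 hr at 37 C in 100 mM sodium acetate pH 7. Fluorescence polarization (555/632 nm) read 1 hr after 30 uM ThT.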
JMJD2E inh: qHTS Assay for Inhibitors of Human Jumonji Domain Containing 2E (JMJD2E); Lysine-specific demethylase 4E (Homo sapiens), B2RXH2; JMJD2E catalytic domain, FDH-coupled NADH fluorescence (FDH is formaldehyde dehydrogenase); Potency, µM (highest dose often 57.1 µM), usual class: inhibitors; hit rate 1.6% among 230,000; AID 2147, 2009; active = well fitted inhibition curve with a large enough effect, not every such curve was filed as active; inconclusive = small, poorly fitted or top-dose-only effect, or another doubt; inactive = no such curve, though single readings can be large or run the other way; also: nearly all actives have a fitted effect of over 50% in size
Target sequence (B2RXH2 1-337 limits assumed): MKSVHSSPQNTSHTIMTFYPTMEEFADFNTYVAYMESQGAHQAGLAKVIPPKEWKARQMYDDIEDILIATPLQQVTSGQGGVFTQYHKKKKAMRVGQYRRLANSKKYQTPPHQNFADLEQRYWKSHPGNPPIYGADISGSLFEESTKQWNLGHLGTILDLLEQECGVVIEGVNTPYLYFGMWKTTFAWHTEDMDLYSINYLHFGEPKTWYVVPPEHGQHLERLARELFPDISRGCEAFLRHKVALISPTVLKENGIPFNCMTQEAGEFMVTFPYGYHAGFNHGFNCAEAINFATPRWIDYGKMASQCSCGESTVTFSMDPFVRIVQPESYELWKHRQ
PNC inhibitor: High Content Assay for Compounds that inhibit the Assembly of the Perinucleolar Compartment | PC3M PTB-GFP, PNC prevalence imaging, 16 h; stronger effect = lower value | activity change (PNC), negative = inhibition, % at 10 µM | hit rate 3.1% among 140,000;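 active = readout at or below -70, meaning at least 70% loss of cells showing the perinucleolar compartment, a nuclear body marking cancer cells; inconclusive = readout between -30 and a set limit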
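Compounds are pinned in duplicate onto adhered PC3M cells stably expressing GFP-tagged PTB and incubated 16 h at 37 C. Cells are then fixed, nuclei stained with Hoechst, and PNC-positive cells counted.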
NPSR antagonist: qHTS Assay for Antagonists of the Neuropeptide S Receptor: cAMP Signal Transduction. CHO-NPSR cells, cAMP TR-FRET, antagonist mode. hit rate 1% among 220,000. Q6W5P4. Potency, µM (top dose mostly 38.3 µM), actives largely listed as inhibitors; also: nearly all actives have a fitted effect of over 50% in size
Tau fibril ThT: qHTS for Inhibitors of Tau Fibril Formation, Thioflavin T Binding. Microtubule-associated protein tau (Homo sapiens), P10636. recombinant tau K18 P301L, heparin-induced fibrillization, ThT fluorescence. Potency, µM (series often up to 57.4 µM), actives largely listed as inhibitors. hit rate 2.1% among 270,000; also: nearly all actives have a fitted effect of over 55% in size
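ThT emission at 510 nm, taken 1 hr after adding 30 uM dye, quantifies aggregates formed when 20 uM heparin acts on human tau K18 P301L for 6 hr at 37 C.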
Tau fluor cs: Counterscreen qHTS for Inhibitors of Tau Fibril Formation, Fluorescence Polarization | tau K18 P301L Alexa594 fluorescence, heparin fibrillization | Potency, µM (series often up to 57.7 µM) | hit rate 0.93% among 280,000; also: nearly all actives have a fitted effect of over 55% in size
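Human tau K18 P301L (15 uM unlabeled, 0.24 uM Alexa 594-labeled) in 100 mM sodium acetate pH 7 with 20 uM heparin, 6 hr at 37 C. ThT 30 uM added, 1 hr ambient; Alexa 594 FP and total fluorescence read at 555/632 nm.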
A number is an active result; [ ] = remark or other dose. Unless noted, calls follow the shape of the dose curve; as a rule, active = well fitted curve in the direction sought with a large enough effect; inconclusive = small, poorly fitted or top-dose-only effect, or another doubt; inactive = no such curve, though single readings can be large; an effect the other way counts as inactive or inconclusive.

How did COc1cccc(C(=O)Nc2ccc3nc(N4CCN(c5ncccn5)CC4)cc(C)c3c2)c1OC do in these assays?
Tau fibril FP: inactive; JMJD2E inh: inconclusive; PNC inhibitor: inactive; NPSR antagonist: inactive; Tau fibril ThT: 8.9µM; Tau fluor cs: inactive

Results for CC(C)(C)c1ccc(/C=C/C(=O)Nc2ccc3c(c2)OCCO3)cc1 ?
Tau fibril FP: inconclusive; JMJD2E inh: inactive; Tau fibril ThT: inconclusive; Tau fluor cs: 10µM[quencher]

Results for CN(C)c1ncnc2c1NC1=C(S2)C(=NCCCC(=O)O)CC(C)(C)C1 ?
Tau fibril FP: inconclusive; JMJD2E inh: inconclusive; PNC inhibitor: inactive; NPSR antagonist: inconclusive; Tau fibril ThT: 10µM; Tau fluor cs: inactive

What do the screens show for `Cc1ccc(Cl)cc1N1CCN(C(=O)c2cc3c(-c4ccccc4F)nn(C)c3s2)CC1`?
Tau fibril FP: inactive; Tau fibril ThT: inactive; Tau fluor cs: inactive

What do the screens show for `C(=N\Nc1ccc2ccccc2n1)/c1ccc2c(c1)OCCO2`?
Tau fibril FP: inactive; JMJD2E inh: inconclusive; NPSR antagonist: inactive; Tau fibril ThT: inconclusive; Tau fluor cs: inconclusive

What do the screens show for `O=C(c1cc2sccc2n1Cc1ccccc1)N1CCc2ccccc21`?
Tau fibril FP: inactive; JMJD2E inh: inactive; PNC inhibitor: inactive; NPSR antagonist: 10µM; Tau fibril ThT: inactive; Tau fluor cs: inactive

What do the screens show for `COc1ccc(NC2=C(c3ccc(OC)cc3)C(=O)c3ccccc32)cc1`?
Tau fibril FP: inconclusive; JMJD2E inh: inactive; PNC inhibitor: inconclusive; NPSR antagonist: inactive; Tau fibril ThT: inconclusive; Tau fluor cs: inconclusive

What do the screens show for `O=C(/C=C/c1ccco1)NC(=S)Nc1ccc(O)c(-c2nc3ccccc3s2)c1`?
Tau fibril FP: inactive; JMJD2E inh: inactive; PNC inhibitor: inactive; NPSR antagonist: 1µM; Tau fibril ThT: inconclusive; Tau fluor cs: inactive

How did CN(C)/C=C1/Sc2ccccc2C1=O do in these assays?
Tau fibril FP: inactive; JMJD2E inh: inconclusive; PNC inhibitor: inactive; NPSR antagonist: inactive; Tau fibril ThT: inconclusive; Tau fluor cs: inactive

How did COc1ccc(/C=N/NC(=O)c2nn(-c3ccccc3)c(=O)c3c(N)scc23)cc1 do in these assays?
Tau fibril FP: inconclusive; JMJD2E inh: inconclusive; PNC inhibitor: inactive; NPSR antagonist: inactive; Tau fibril ThT: 14µM; Tau fluor cs: inconclusive

How did O=C(NNC(=S)Nc1ccc(Cl)c(Cl)c1)c1cccc([N+](=O)[O-])c1 do in these assays?
Tau fibril FP: inconclusive; JMJD2E inh: inactive; NPSR antagonist: inactive; Tau fluor cs: 1.8µM[quencher]

What do the screens show for `O=C(O)c1ccc(N2C(=O)/C(=C/C=C/c3ccccc3)SC2=S)cc1`?
Tau fibril FP: inactive; JMJD2E inh: inactive; NPSR antagonist: inactive; Tau fibril ThT: inconclusive; Tau fluor cs: inactive

Results for CC(C)c1ccc(C2CC(=O)N3CN(C)CSC3=C2C#N)cc1 (centres undefined) ?
Tau fibril FP: inactive; JMJD2E inh: inactive; PNC inhibitor: inactive; NPSR antagonist: inactive; Tau fibril ThT: 28µM; Tau fluor cs: inactive

What do the screens show for `Cc1ccc(NC(=O)CN2C(=O)N/C(=C/c3ccco3)C2=O)cc1`?
Tau fibril FP: inconclusive; JMJD2E inh: 16µM; PNC inhibitor: inactive; NPSR antagonist: inactive; Tau fibril ThT: inconclusive; Tau fluor cs: inactive

What do the screens show for `CN(C)CCCNc1cc(C(C)(C)C)nc2c(-c3ccccc3)cnn12`?
Tau fibril FP: inconclusive; JMJD2E inh: inconclusive; NPSR antagonist: inconclusive; Tau fibril ThT: inconclusive; Tau fluor cs: 22µM[quencher]

Results for O=C(CCN1N=C(c2ccccc2)CCC1=O)NCCc1ccc(Cl)cc1 ?
Tau fibril FP: inactive; Tau fibril ThT: inactive; Tau fluor cs: inactive

Results for CCc1ccc(/C=N/NC(=O)c2ccccn2)cc1 ?
Tau fibril FP: inactive; JMJD2E inh: inactive; NPSR antagonist: inactive; Tau fibril ThT: inactive; Tau fluor cs: inactive

How did CCCCCC(=O)Nc1nc(C)c(-c2csc(Nc3ccc(Cl)cc3)n2)s1 do in these assays?
Tau fibril FP: inactive; JMJD2E inh: inconclusive; PNC inhibitor: inactive; NPSR antagonist: inactive; Tau fibril ThT: 11µM; Tau fluor cs: 10µM[quencher]

What do the screens show for `CC(C)C(=O)N1CCN(c2ccc(NC(=O)c3ccc([N+](=O)[O-])o3)cc2)CC1`?
Tau fibril FP: inactive; JMJD2E inh: inconclusive; NPSR antagonist: inconclusive; Tau fibril ThT: 5.01µM; Tau fluor cs: inconclusive

Results for Cc1cccc(NC(=O)c2ccc(-n3c(C)nnc3C)cc2)c1 ?
Tau fibril FP: inactive; Tau fibril ThT: inactive; Tau fluor cs: inactive

What do the screens show for `CCc1ccc(-n2nc(CO)c(C(=O)NCCOC)n2)cc1`?
Tau fibril FP: inactive; Tau fibril ThT: inactive; Tau fluor cs: inactive

How did Cc1nn2c(NCC(C)C)c3c(nc2c1-c1ccccc1)CCC3 do in these assays?
Tau fibril FP: inactive; JMJD2E inh: inconclusive; PNC inhibitor: inactive; NPSR antagonist: inactive; Tau fibril ThT: inactive; Tau fluor cs: inactive

What do the screens show for `CCCCCCOC1(c2ccccc2)OC(=O)c2ccccc21` (centres undefined)?
Tau fibril FP: inactive; JMJD2E inh: inactive; PNC inhibitor: inactive; NPSR antagonist: inconclusive; Tau fibril ThT: inactive; Tau fluor cs: inactive

What do the screens show for `O=C1NC(=S)S/C1=C\c1ccc(SCc2ccco2)o1`?
Tau fibril FP: inconclusive; JMJD2E inh: inconclusive; PNC inhibitor: inactive; NPSR antagonist: inactive; Tau fibril ThT: 4.5µM; Tau fluor cs: inconclusive

How did COc1ccc(NC(=S)Nc2ccc3nsnc3c2)cc1 do in these assays?
Tau fibril FP: inactive; JMJD2E inh: inactive; PNC inhibitor: inactive; NPSR antagonist: inactive; Tau fibril ThT: 11.2µM; Tau fluor cs: inconclusive

Results for Cc1cc(Cl)cc(Br)c1OCCCN1C(=O)NC(C)(C)C1=O ?
Tau fibril FP: inactive; JMJD2E inh: inactive; PNC inhibitor: -80.5; NPSR antagonist: inactive; Tau fibril ThT: inactive; Tau fluor cs: inactive

What do the screens show for `CCn1cc(C(=O)N2CCN(c3ccccc3F)CC2)c(=O)c2cc(S(=O)(=O)N(C)C3CCCCC3)ccc21`?
Tau fibril FP: inactive; Tau fibril ThT: inactive; Tau fluor cs: inactive

Results for CCc1ccc(OCC(=O)N(C)CCC#N)c(Br)c1 ?
Tau fibril FP: inactive; JMJD2E inh: inactive; PNC inhibitor: -91; NPSR antagonist: inactive; Tau fibril ThT: inactive; Tau fluor cs: inactive
